According to PubChem BioAssay (NCATS):
Values joined by “and” are separate entries in the source; they are usually repeats but may differ in a detail not shown here. Identical values can stand only once. Results filed as inconclusive are left out. Active and inactive are the calls of the source. Unless noted, the call rests on the fitted dose curve; in most records, active means well fitted curve in the direction sought with a large enough effect; inconclusive means small, poorly fitted or top-dose-only effect, or another doubt; inactive means no such curve, though single readings can be large; an effect the other way counts as inactive or inconclusive.

Key:
[1] = AP1 Signaling Pathway (AID 357; active means well fitted curve in either direction with a large enough effect, not every such curve was filed as active;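 further: ME-180 reporter cells stimulated with EGF at its EC50 level; on the % scale 0 is the no-effect control and ±100 the full control effect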); conditions: ME-180 AP-1-bla reporter, EGF-induced, beta-lactamase ratio, 5 h
Method in brief: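 AP-1-bla ME-180 cells, Opti-MEM + 0.5% dialyzed FBS, plated overnight 37 °C. Cpd titration + EC50 EGF, 5 h 37 °C. CCF4 2.5 h RT; ex 405, em 460/530 ratio → %activity, AC50.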

[2] = biological target: Cytochrome P450 1A2 (Homo sapiens) (UniProt P05177); experiment: p450-cyp1a2 (AID 410; calls by dose curve; further: potency means the concentration at half of the fitted maximal effect;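 on activity change, negative = inhibition: -100% = full effect of reference inhibitor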)
Sequence of Cytochrome P450 1A2 (Homo sapiens) (P05177 whole entry, looked up): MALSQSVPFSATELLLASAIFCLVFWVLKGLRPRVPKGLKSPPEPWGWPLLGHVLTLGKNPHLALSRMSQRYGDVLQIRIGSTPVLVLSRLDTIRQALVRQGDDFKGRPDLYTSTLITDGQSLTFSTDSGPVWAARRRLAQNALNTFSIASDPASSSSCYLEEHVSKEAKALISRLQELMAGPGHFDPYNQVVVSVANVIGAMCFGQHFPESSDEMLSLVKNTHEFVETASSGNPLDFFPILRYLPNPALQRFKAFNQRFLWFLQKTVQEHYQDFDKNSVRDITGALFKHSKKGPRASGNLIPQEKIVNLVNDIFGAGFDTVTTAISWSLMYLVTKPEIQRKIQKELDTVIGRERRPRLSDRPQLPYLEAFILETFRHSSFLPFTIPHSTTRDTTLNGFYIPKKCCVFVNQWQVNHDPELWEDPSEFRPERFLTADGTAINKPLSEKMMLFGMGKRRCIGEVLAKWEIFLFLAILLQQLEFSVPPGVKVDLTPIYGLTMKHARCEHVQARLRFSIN
Method in brief: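 Human CYP1A2 (20nM) demethylated Luciferin-ME at its Km (100uM) in 100mM KPO4. After 10 min compound preincubation, NADPH regeneration ran the reaction 60 min at room temperature. Luciferin was read by luminescence, normalized to 57 uM furafylline.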

[3] = NFAT Signaling Pathway (AID 444; active means well fitted curve in either direction with a large enough effect, not every such curve was filed as active;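 further: carbachol stimulus at about its EC50 of 1 µM final; on the % scale 0 is the no-effect control and ±100 the full control effect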); conditions: Jurkat NFAT-bla M1, carbachol, beta-lactamase ratio, 5 h
Method in brief: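 Jurkat cells carrying an NFAT-driven β-lactamase reporter and co-transfected muscarinic M1 receptor were treated with compound plus carbachol (1 uM final, an EC50 level) for 5 h at 37 °C. CCF4 loading followed for 1 h at RT; 460/530 nm ratio gave %activity.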

[4] = Stat Signaling Pathway (AID 446; active means well fitted curve in either direction with a large enough effect, not every such curve was filed as active;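 further: ME-180 cervical cancer cells given 40 pM IL-6 alongside compound; SIE-controlled beta-lactamase reporter measured as 460/530 nm FRET emission ratio; on the % scale 0 is the no-effect control and ±100 the full control effect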); conditions: ME-180 SIE beta-lactamase reporter, IL-6 stimulated, 5 h
Method in brief: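 Screening format detects activators and inhibitors alike: ME-180 SIE-bla cells stimulated at 40 pM IL-6 for 5 hrs with compound, then dual-emission beta-lactamase read at 405 nm excitation.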

[5] = biological target: Glucocorticoid receptor (Homo sapiens) (UniProt P04150); experiment: GR-GFP Redistribution (AID 450;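 active means compounds whose dose series gives a full or clear partial fitted curve of increased nuclear translocation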; further: potency means the concentration at half of the fitted maximal effect); conditions: U2OS GR-GFP nuclear translocation, laser cytometry, 2 h
Sequence of Glucocorticoid receptor (Homo sapiens) (P04150 whole entry, looked up, the tested form may be a part): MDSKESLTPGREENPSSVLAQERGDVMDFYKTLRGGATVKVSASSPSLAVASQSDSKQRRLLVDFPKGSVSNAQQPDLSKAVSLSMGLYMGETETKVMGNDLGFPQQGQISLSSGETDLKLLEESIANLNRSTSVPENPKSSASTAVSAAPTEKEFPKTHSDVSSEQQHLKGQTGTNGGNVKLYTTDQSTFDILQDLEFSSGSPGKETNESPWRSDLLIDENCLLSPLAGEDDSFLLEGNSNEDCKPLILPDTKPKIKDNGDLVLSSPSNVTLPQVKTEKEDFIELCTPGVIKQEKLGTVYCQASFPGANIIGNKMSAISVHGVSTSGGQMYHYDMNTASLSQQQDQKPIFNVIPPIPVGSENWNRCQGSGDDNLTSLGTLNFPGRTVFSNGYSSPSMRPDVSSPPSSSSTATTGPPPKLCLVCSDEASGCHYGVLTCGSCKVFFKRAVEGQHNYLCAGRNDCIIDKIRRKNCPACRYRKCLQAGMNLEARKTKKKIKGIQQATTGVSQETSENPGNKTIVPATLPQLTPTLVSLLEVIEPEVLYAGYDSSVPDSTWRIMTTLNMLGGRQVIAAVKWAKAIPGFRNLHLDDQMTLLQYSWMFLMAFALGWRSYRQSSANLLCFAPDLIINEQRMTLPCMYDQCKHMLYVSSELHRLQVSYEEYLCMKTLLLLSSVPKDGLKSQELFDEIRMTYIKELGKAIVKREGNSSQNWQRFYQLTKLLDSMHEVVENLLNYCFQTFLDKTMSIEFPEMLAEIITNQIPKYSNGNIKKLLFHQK

[6] = biological target: Glucocorticoid receptor (Homo sapiens) (UniProt P04150); experiment: GR-EFC Redistribution (AID 451; calls by dose curve; further: potency means the concentration at half of the fitted maximal effect); conditions: CHO-K1 GR-EFC translocation, beta-gal luminescence, 2 h
Method in brief: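 CHO-K1 cells stably expressing nuclear-localized β-gal enzyme acceptor and GR fused C-terminally to the enzyme donor fragment; ligand-driven nuclear translocation restores β-gal by complementation. Compounds titrated up to 46 uM final, 2 h at 37 °C; luminescence read.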

[7] = biological target: 3',5'-cyclic-AMP phosphodiesterase 4B (Homo sapiens) (UniProt Q07343); experiment: qHTS Assay for Inhibitors of PDE-IV (AID 607; active means well fitted activation curve with a large enough effect in the main read-out, with a control signal flat, not every such curve was filed as active; further: % of control where 0% means no effect)
Sequence of 3',5'-cyclic-AMP phosphodiesterase 4B (Homo sapiens) (Q07343 whole entry, looked up): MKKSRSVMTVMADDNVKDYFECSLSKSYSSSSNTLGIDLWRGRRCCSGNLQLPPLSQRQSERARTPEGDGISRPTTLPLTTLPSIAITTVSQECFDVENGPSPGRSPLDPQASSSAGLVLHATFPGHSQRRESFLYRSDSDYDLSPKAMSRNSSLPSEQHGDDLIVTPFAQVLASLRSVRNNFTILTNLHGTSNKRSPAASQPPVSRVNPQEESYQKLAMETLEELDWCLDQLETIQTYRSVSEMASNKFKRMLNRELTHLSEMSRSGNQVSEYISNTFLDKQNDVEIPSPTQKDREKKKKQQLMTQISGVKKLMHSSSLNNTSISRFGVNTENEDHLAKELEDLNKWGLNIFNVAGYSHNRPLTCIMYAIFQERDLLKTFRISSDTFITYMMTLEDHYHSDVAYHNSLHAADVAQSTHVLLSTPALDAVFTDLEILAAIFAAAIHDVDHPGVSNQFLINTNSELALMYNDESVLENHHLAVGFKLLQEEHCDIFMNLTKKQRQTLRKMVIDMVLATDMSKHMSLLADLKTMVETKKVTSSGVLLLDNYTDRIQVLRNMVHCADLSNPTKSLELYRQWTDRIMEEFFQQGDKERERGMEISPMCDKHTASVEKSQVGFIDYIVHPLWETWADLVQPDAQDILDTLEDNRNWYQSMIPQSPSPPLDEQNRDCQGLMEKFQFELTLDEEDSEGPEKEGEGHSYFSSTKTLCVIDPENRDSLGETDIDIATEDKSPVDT
Method in brief: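 The readout is membrane depolarisation from a cAMP-sensing CNG channel, detected with a potential dye at ex 535/em 590. Cells were HEK293-derived (endogenous PDE-IV) at 1000 cells/well, titrated up to 22.9 uM final.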

[8] = qHTS Assay for Lipid Storage Modulators (AID 1519; calls by dose curve); conditions: Drosophila S3 cells, BODIPY lipid droplet/cell ratio, laser cytometry, cells loaded with oleic acid; for activity change, negative = inhibition: at 25.7 µM (top of the series)
Method in brief: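 Cells seeded at 5,000 per well were treated with compounds over a concentration series and loaded with oleic acid (400 uM, as added). Lipid droplet fluorescence (488 nm excitation, 500-530 nm channel) was read by laser-scanning cytometry and normalized to 20 uM Triacsin C.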

[9] = biological target: ATP-dependent 6-phosphofructokinase (Trypanosoma brucei brucei) (UniProt O15648); experiment: qHTS Assay to Find Inhibitors of T. brucei phosphofructokinase: hit validation (AID 492961);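 further: luminescence reports ADP formed as PFK phosphorylates fructose-6-phosphate with ATP; on the % scale 0 is the no-effect control and ±100 the full control effect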
Sequence of ATP-dependent 6-phosphofructokinase (Trypanosoma brucei brucei) (O15648 whole entry, looked up): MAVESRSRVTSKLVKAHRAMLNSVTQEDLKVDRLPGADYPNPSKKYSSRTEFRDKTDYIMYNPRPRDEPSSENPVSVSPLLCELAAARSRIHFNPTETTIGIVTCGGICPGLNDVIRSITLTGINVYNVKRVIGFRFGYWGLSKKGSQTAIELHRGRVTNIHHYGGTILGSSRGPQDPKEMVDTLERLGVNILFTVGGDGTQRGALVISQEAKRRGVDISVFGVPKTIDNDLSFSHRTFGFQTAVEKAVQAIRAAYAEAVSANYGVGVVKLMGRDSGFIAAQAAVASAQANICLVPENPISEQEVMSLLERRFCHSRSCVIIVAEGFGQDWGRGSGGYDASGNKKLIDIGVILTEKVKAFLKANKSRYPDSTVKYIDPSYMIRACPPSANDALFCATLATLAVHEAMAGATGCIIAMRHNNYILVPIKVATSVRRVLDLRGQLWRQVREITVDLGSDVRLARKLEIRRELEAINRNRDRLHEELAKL
Method in brief: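 Reaction: 0.1 M triethanolamine pH 8.0, 5 mM MgCl2, F6P 0.5 mM, ATP 0.1 mM, PFK 1.25 nM, 45 min RT. Read-out: ADP-Glo luminescence. Analysis: concentration-response fits, classed by r2 and efficacy.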

[10] = biological target: Ubiquitin carboxyl-terminal hydrolase 1 (Homo sapiens) (UniProt O94782); experiment: Inhibitors of USP1/UAF1: Pilot qHTS (AID 504865);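 further: rhodamine fluorescence freed from ubiquitin-rhodamine substrate followed over time; top concentration of the series differs between compounds; on the % scale 0 is the no-effect control and ±100 the full control effect; nearly all actives have a fitted effect of over 35% in size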
Sequence of Ubiquitin carboxyl-terminal hydrolase 1 (Homo sapiens) (O94782 whole entry, looked up): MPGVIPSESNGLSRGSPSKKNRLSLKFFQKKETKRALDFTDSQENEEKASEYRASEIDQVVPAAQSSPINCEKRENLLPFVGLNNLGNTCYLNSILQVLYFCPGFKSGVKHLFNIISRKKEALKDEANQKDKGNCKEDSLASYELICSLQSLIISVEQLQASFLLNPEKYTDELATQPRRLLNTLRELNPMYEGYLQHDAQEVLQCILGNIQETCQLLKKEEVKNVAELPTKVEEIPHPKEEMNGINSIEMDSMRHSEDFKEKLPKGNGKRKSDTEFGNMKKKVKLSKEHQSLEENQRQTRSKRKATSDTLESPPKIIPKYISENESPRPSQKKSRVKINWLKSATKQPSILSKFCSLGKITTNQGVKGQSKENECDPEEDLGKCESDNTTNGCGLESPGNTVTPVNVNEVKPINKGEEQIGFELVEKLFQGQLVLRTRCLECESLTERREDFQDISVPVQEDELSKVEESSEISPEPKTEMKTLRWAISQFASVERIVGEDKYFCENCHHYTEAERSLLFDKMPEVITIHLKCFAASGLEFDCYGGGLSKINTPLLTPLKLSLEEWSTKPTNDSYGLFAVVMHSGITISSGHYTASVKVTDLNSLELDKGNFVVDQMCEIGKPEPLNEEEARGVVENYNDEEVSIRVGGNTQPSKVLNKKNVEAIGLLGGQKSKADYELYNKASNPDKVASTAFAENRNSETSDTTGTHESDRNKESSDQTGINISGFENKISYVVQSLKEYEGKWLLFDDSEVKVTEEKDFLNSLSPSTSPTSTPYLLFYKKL
Method in brief: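 Kinetic fluorescence assay: 1nM USP1/UAF1, 15 min compound preincubation, then 150nM Ub-Rho; 480/540 nm.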

[11] = qHTS profiling for inhibitors of Plasmodium falciparum proliferation (AID 504749); further: nearly all actives have a fitted effect of over 60% in size; further: potency means the concentration at half of the fitted maximal effect;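 on activity, negative = inhibition: 0% = DMSO vehicle and full inhibition = artemisinin control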; conditions: P. falciparum in erythrocytes, SYBR Green DNA, 72 h
Method in brief: (§1)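 P. falciparum-infected erythrocytes (0.3% parasitemia, 2.5% hematocrit final) were exposed to compounds for 72 h at 37 C in 5% CO2, then lysed with SYBR Green buffer overnight at room temperature; parasite DNA fluorescence was normalized to artemisinin and DMSO controls.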

AS120 = experiment: as above; conditions: P. falciparum in erythrocytes, SYBR Green DNA, 72 h; series mostly up to 28.7 µM
Method in brief: as §1

CP238 = experiment: as above; conditions: P. falciparum in erythrocytes, SYBR Green DNA, 72 h; series mostly up to 12.8 µM
Method in brief: as §1

CP250 = experiment: as above; conditions: P. falciparum in erythrocytes, SYBR Green DNA, 72 h; series mostly up to 12.8 µM
Method in brief: as §1

CP262 = experiment: as above; conditions: P. falciparum in erythrocytes, SYBR Green DNA, 72 h; series mostly up to 12.8 µM
Method in brief: as §1

CP265 = experiment: as above; conditions: P. falciparum in erythrocytes, SYBR Green DNA, 72 h; series mostly up to 12.8 µM
Method in brief: as §1

FAB9 = experiment: as above; conditions: P. falciparum in erythrocytes, SYBR Green DNA, 72 h; series mostly up to 12.8 µM
Method in brief: as §1

JCK = experiment: as above; conditions: P. falciparum in erythrocytes, SYBR Green DNA, 72 h; series mostly up to 12.8 µM
Method in brief: as §1

PC49 = experiment: as above; conditions: P. falciparum in erythrocytes, SYBR Green DNA, 72 h; series mostly up to 12.8 µM
Method in brief: as §1

[12] = biological target: Mitogen-activated protein kinase 10 (Mus musculus) (UniProt Q61831); experiment: JNK3 AlphaScreen Assay (AID 530; active means well fitted curve in either direction with a large enough effect, not every such curve was filed as active)
Method in brief: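 JNK3 came from HepG2 lysates pre-activated with IL-1beta and TNF-alpha and phosphorylated biotinylated GST-cJun (1-79) at 10 uM ATP, pH 7.6, room temperature. Compounds were titrated. AlphaScreen signal used anti-phospho-cJun (Ser73) antibody.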

[13] = at 7.69 µM (top of the series) unless noted
[14] = measured here: cell count channel max response
[15] = measured here: lipid channel max response
[16] = at 12.8 µM (top of the series), parasite line A
[17] = at 12.8 µM (top of the series), parasite line B

CC1(C)O[C@@H]2C[C@H]3[C@H]4C[C@H](F)C5=CC(=O)C=C[C@@]5(C)[C@@H]4[C@H](O)C[C@]3(C)[C@]2(C(=O)CO)O1
active: Potency [5] 0.00395 µM | Potency [6] 0.00485 µM
-24%: max response [8, 14]
-28.6%: max response [8, 15]
inactive: activity change, negative = inhibition [1, 13] 21.4% [at 17.2 µM] | Potency [2] | activity change, negative = inhibition [3, 13] -5.12% [at 17.2 µM] | activity, negative = inhibition [4, 13] -5.69% [at 17.2 µM] | Potency [7] | activity change, negative = inhibition [8] -4.94% | outcome [9] | Potency [10] | activity, negative = inhibition [11, 16] -1.94% | activity, negative = inhibition [11, 17] 13.2% | Potency (AS120) | Potency (CP238) | Potency (CP250) | Potency (CP262) | Potency (CP265) | Potency (FAB9) | Potency (JCK) | Potency (PC49)

C[C@H](NCCc1ccc(O)cc1)[C@@H](O)c1ccc(O)cc1
inactive: activity change, negative = inhibition ([1]; at 17.2 µM (top of the series)) -5.73% | activity change, negative = inhibition ([1]; at 38 µM (top of the series)) 12.1% | Potency [2] | activity change, negative = inhibition [3, 13] -28.4% [at 17.2 µM] | activity, negative = inhibition [4, 13] 13.1% [at 17.2 µM] | Potency [5] > 46 µM and > 20.6 µM | Potency [6] > 46 µM and > 20.6 µM | Potency [12] | Potency [7] | activity change, negative = inhibition [8] -0.451% | outcome [9] | Potency [10] | activity, negative = inhibition ([11]; at 28.7 µM (top of the series), parasite line A) 3.98% | activity, negative = inhibition ([11]; at 28.7 µM (top of the series), parasite line B) 6.27% | Potency (AS120) | Potency (CP238) | Potency (CP250) | Potency (CP262) | Potency (CP265) | Potency (FAB9) | Potency (JCK) | Potency (PC49)
-0.183%: max response [8, 14]
-0.394%: max response [8, 15]

CC1=C(C(=O)O)N2C(=O)[C@@H](NC(=O)[C@@H](N)c3ccccc3)[C@@H]2SC1
inactive: activity change, negative = inhibition ([1]; at 17.2 µM (top of the series)) 16.3% | activity change, negative = inhibition ([1]; at 38 µM (top of the series)) 11% | activity change, negative = inhibition ([3]; at 17.2 µM (top of the series)) -9.84% | activity change, negative = inhibition ([3]; at 38 µM (top of the series)) -0.753% | activity, negative = inhibition ([4]; at 17.2 µM (top of the series)) 10.2% | activity, negative = inhibition ([4]; at 38 µM (top of the series)) 30.7% | Potency [12] | Potency [7] | activity change, negative = inhibition [8] -1.09% | Potency [10]
-0.484%: max response [8, 15]
0.948%: max response [8, 14]

COc1c(O)cc2c(c1O)[C@@H]1O[C@@H](CO)[C@@H](O)[C@@H](O)[C@@H]1OC2=O
inactive: activity change, negative = inhibition [1, 13] 9.85% [at 17.2 µM] | Potency [2] | activity change, negative = inhibition [3, 13] 4.01% [at 17.2 µM] | activity, negative = inhibition [4, 13] -7.81% [at 17.2 µM] | Potency [5] > 20.6 µM | Potency [6] > 20.6 µM | Potency [12] | Potency [7] | activity change, negative = inhibition [8] -2.39% | outcome [9] | Potency [10] | activity, negative = inhibition [11, 16] 5.83% | activity, negative = inhibition [11, 17] 11.9% | Potency (AS120) | Potency (CP238) | Potency (CP250) | Potency (CP262) | Potency (CP265) | Potency (FAB9) | Potency (JCK) | Potency (PC49)
-7.08%: max response [8, 15]
-8.82%: max response [8, 14]

CCN(CC)CC#CCOC(=O)[C@@](O)(c1ccccc1)C1CCCCC1
-6.72%: max response [8, 14]
active: Potency [2] 3.98 µM and 1.26 µM
inactive: activity change, negative = inhibition ([1]; at 17.2 µM (top of the series)) 0.766% | activity change, negative = inhibition ([1]; at 38 µM (top of the series)) -1.31% | activity, negative = inhibition [4, 13] -21.9% [at 38 µM] | Potency [5] > 46 µM and > 20.6 µM | Potency [6] > 46 µM and > 20.6 µM | Potency [12] | Potency [7] | activity change, negative = inhibition [8] -3.63% | outcome [9] | Potency [10] | Potency (AS120) | Potency (CP238) | Potency (CP250) | Potency (CP262) | Potency (CP265) | Potency (FAB9) | Potency (JCK)
-11.7%: max response [8, 15]

CCN(CC)CCC[C@H](C)Nc1ccnc2cc(Cl)ccc12
-15.4%: max response [8, 14]
-16%: max response [8, 15]
active: Potency ([11]; parasite line A) 0.158 µM | Potency ([11]; parasite line B) 0.316 µM | Potency (AS120) 11.2 µM | Potency (CP238) 10 µM | Potency (CP250) 3.98 µM | Potency (CP262) 2.39 µM | Potency (FAB9) 0.141 µM | Potency (JCK) 10 µM
inactive: activity change, negative = inhibition ([1]; at 17.2 µM (top of the series)) 13.4% | activity change, negative = inhibition ([1]; at 38 µM (top of the series)) 1.88% | activity change, negative = inhibition ([3]; at 17.2 µM (top of the series)) -9.2% | activity change, negative = inhibition ([3]; at 38 µM (top of the series)) -24.9% | activity, negative = inhibition ([4]; at 17.2 µM (top of the series)) 3.07% | activity, negative = inhibition ([4]; at 38 µM (top of the series)) 15.2% | Potency [5] > 46 µM and > 20.6 µM | Potency [6] > 46 µM and > 20.6 µM | Potency [12] | Potency [7] | activity change, negative = inhibition [8] -0.708% | outcome [9] | Potency [10]

CN(C)CC[C@H](c1ccc(Br)cc1)c1ccccn1
inactive: activity change, negative = inhibition ([1]; at 17.2 µM (top of the series)) 0.671% | activity change, negative = inhibition ([1]; at 38 µM (top of the series)) 15.7% and 25.3% | Potency [2] | activity, negative = inhibition ([4]; at 17.2 µM (top of the series)) -5.49% | activity, negative = inhibition ([4]; at 38 µM (top of the series)) -29.8% | Potency [12] | Potency [7] | activity change, negative = inhibition [8] -2.32% | Potency [10]
-5.95%: max response [8, 15]
-4.35%: max response [8, 14]

O=c1[nH]c(=O)n([C@@H]2C[C@H](O)[C@H](CO)O2)cc1I
2.86%: max response [8, 14]
inactive: activity change, negative = inhibition [1, 13] 9.17% [at 17.2 µM] | Potency [2] | activity change, negative = inhibition [3, 13] 8.3% [at 17.2 µM] | activity, negative = inhibition [4, 13] 11.4% [at 17.2 µM] | Potency [5] > 20.6 µM | Potency [6] > 20.6 µM | Potency [12] | activity change, negative = inhibition [8] -3.3% | outcome [9] | Potency [10] | activity, negative = inhibition [11, 16] -1.96% | activity, negative = inhibition [11, 17] 14.3% | Potency (AS120) | Potency (CP238) | Potency (CP250) | Potency (CP262) | Potency (CP265) | Potency (FAB9) | Potency (JCK) | Potency (PC49)
1.83%: max response [8, 15]
